In all, about 580,000 compounds went through this assay and about 6,100 (1.1%) were called active. Inconclusive results (about 15%) are left out. This is one part of a sample in which actives are shown more often than they occur. Calls come from the whole dose curve; as a rule, active = well fitted inhibition curve with a large enough effect; inconclusive = small, poorly fitted or top-dose-only effect, or another doubt; inactive = no such curve, though single readings can be large or run the other way.
The compounds below were run against Polyunsaturated fatty acid lipoxygenase ALOX12 (Homo sapiens) (UniProt P18054) (assay: Primary qHTS assay for inhibitors of human arachidonate 12S-lipoxygenase (ALOX12): Round 2). Settings: purified 12hLO, xylenol orange hydroperoxide absorbance; series mostly up to 108 µM; activity change, negative = inhibition: at the top concentration.
Sequence of Polyunsaturated fatty acid lipoxygenase ALOX12 (Homo sapiens) (P18054 whole entry, looked up): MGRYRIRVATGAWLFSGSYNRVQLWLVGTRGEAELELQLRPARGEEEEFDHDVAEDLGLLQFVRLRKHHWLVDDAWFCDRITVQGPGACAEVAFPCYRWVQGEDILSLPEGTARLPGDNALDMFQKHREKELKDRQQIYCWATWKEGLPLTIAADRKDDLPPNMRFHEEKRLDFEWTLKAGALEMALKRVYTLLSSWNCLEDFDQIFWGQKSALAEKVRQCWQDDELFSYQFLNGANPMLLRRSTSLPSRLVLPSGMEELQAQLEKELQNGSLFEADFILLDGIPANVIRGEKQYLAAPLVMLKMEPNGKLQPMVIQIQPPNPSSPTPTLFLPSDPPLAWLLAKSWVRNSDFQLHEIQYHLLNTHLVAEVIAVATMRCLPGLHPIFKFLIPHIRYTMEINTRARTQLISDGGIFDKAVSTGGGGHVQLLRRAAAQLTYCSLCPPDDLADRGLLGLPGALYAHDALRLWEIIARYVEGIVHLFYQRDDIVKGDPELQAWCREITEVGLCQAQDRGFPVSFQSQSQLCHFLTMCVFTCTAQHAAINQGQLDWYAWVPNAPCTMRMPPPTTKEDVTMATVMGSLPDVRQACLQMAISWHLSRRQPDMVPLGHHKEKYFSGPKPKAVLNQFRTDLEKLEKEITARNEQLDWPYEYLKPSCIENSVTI
In short: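 Hydroperoxide product was detected by ferrous iron/xylenol orange as the 573 to 405 nm absorbance ratio. Arachidonic acid at 40 uM (final) was turned over for 30 min at room temperature by 150 nM human 12hLO, pH 7.0 Hepes buffer, after 15 min compound preincubation.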
% is set by controls: 0 for no effect and ±100 for the full control effect; potency is the fitted concentration of half-maximal effect.

Row | Compound | activity change, negative = inhibition | Potency
1 | O=C(NCCCN1CCCC1=O)c1csc(N2CCN(c3ccccc3F)CC2)n1 | -8.23% (inactive) | 
2 | Cc1ccc2cc(C(=O)NCc3cccnc3-n3cccn3)c(C)nc2c1 | 7.82% (inactive) | 
3 | COc1ccc(C(O)(C2CCCCC2)C(CN2CCCC2)c2ccccc2)cc1 (stereo unspecified) | 0% (inactive) | 
4 | CCOC(=O)C1Cn2c(nc3c(c2=O)C(C)(CC)Cc2ccccc2-3)S1 (stereo unspecified) | 0% (inactive) | 
5 | COc1cccc(-c2nc3n(n2)C(c2ccccc2Cl)C(C(N)=O)=C(C)N3)c1 (stereo unspecified) | 337% (inactive) | 
6 | O=C(Nc1ccc2c(c1)OCCO2)c1nn(-c2ccccc2)c(=O)c2ccccc12 | 0.0556% (inactive) | 
7 | COc1cccc(C(=O)N2CCc3nc(C4CC4)nc(-c4ccc(Cl)cc4)c3C2)c1 |  | 10 µM (active)
8 | CC(C)c1ccc(C2CC(=O)N3CN(C4CCCCC4)CSC3=C2C#N)cc1 (stereo unspecified) |  | 17.8 µM (active)
9 | CC(=O)c1ccccc1NCC(=O)NCC(F)(F)F | -15.2% (inactive) | 
10 | CCOc1cc2[nH]c(=S)n(Cc3ccc(C(=O)N4CCN(C)CC4)cc3)c(=O)c2cc1OCC | 2.11% (inactive) | 
11 | CCCOc1cccc(-c2cc(C(=O)OC)c3ccccc3n2)c1 | 4.79% (inactive) | 
12 | Cc1ccc(C2C=C(c3ccc(Cl)cc3)Nc3nc(NC(=O)CCC(=O)O)nn32)cc1 (stereo unspecified) | 39.4% (inactive) | 
13 | Cc1ccccc1-c1cc(-c2ccccc2C)[nH]n1 | -23.8% (inactive) | 
14 | Cc1cc2nc(-c3ccc(NC(=O)c4cc5ccccc5o4)cc3)oc2cc1C | -10.3% (inactive) | 
15 | CCCCCCCCCC(=O)NN=C1CCCCCCCCCCC1 | 20.9% (inactive) | 
16 | CC(Oc1cccc(Cl)c1)C(=O)Nc1ccc(S(=O)(=O)Nc2ncccn2)cc1 (stereo unspecified) | -28% (inactive) | 
17 | CC(=O)NC1(C)CCN(Cc2cnc(-c3ccc4c(ccn4C)c3)s2)CC1 |  | 39.8 µM (active)
18 | Cc1cc(C)nc(NS(=O)(=O)c2ccc(N/C=C\C(=O)c3cccs3)cc2)n1 | -7.72% (inactive) | 
19 | Cc1ccc(Cn2c(N3CCC(C(N)=O)CC3)nc3c2c(=O)n(C)c(=O)n3C)cc1 | -30% (inactive) | 
20 | Cc1cc(C(=O)OCC(=O)NC(=O)c2ccccc2)c2ccccc2n1 | 8.94% (inactive) | 
21 | N#Cc1ccccc1Sc1ccccc1C(=O)NC1CCCCC1 | -23.6% (inactive) | 
22 | CCN(Cc1nc2ccccc2c(=O)[nH]1)C(=O)Cc1csc(-c2ccc(C)cc2C)n1 | 3.87% (inactive) | 
23 | O=C(NCCc1ccc(Cl)cc1)C1CCCN1C(=O)NCc1ccccc1 (stereo unspecified) | 0.671% (inactive) | 
24 | COc1cc(Cl)c(C)cc1NC(=O)Cn1nc(-c2cccs2)oc1=O | 65.1% (inactive) | 
25 | COc1ccccc1CN(C)C(=O)NCc1ccc(S(=O)(=O)N2CCCCC2)cc1 | -8.8% (inactive) | 
26 | CN(Cc1ccon1)C(=O)c1coc(COc2ccc(F)cc2Cl)n1 | 38.2% (inactive) | 

Row | Compound | activity change, negative = inhibition | Potency
27 | CCC(C)Cn1c(O)cc2nn(-c3nc4ccccc4s3)c(=O)c-2c1C (stereo unspecified) |  | 31.6 µM (active)
28 | NC(=O)c1c(Nc2nc3c(F)cccc3s2)sc2c1CCCC2 |  | 28.2 µM (active)
29 | COc1ccc(Br)cc1/C=N/Nc1ccc(S(=O)(=O)Nc2ccccc2C(=O)O)cc1[N+](=O)[O-] |  | 14.1 µM (active)
30 | CCOc1ccc(C(=O)N2c3ccccc3NC(=O)C2CC(=O)Nc2cccc(C(F)(F)F)c2)cc1 (stereo unspecified) | -13.4% (inactive) | 
31 | CC(C)c1ccc(OCC(=O)Nc2ccc(C(=O)N(C)C)cc2)cc1 | 4.6% (inactive) | 
32 | CC(C)(C)NC(=O)C(Sc1ccccc1)c1ccccc1 (stereo unspecified) | -8.61% (inactive) | 
33 | COc1ccc(C2CCCCCN2C(=O)CCn2ncc(=O)c3ccccc32)cc1 (stereo unspecified) | 1.87% (inactive) | 
34 | Cc1[nH]nc2c1C(c1ccccc1Br)C1=C(COC1=O)N2 (stereo unspecified) | -14.3% (inactive) | 
35 | N#Cc1ccccc1Sc1ccccc1C(=O)Nc1ccc2c(c1)CCC2 |  | 20 µM (active)
36 | CCOC(=O)NC(CNC(=O)c1ccccc1OC)CC(C)C (stereo unspecified) | -16% (inactive) | 
37 | CC1(C)[C@H](O[C@H]2O[C@H](C(=O)O)[C@@H](O)[C@H](O)[C@H]2O[C@@H]2O[C@H](C(=O)O)[C@@H](O)[C@H](O)[C@H]2O)CC[C@@]2(C)[C@H]1CC[C@]1(C)[C@H]2C(=O)C=C2[C@H]3C[C@@](C)(C(=O)O)CC[C@]3(C)CC[C@]21C |  | 8.63 µM (active)
38 | CCCn1nnc(NC(=O)c2cc3ccccc3cc2OC)n1 | -6.59% (inactive) | 
39 | CC(C)C(=O)N/N=C/c1ccc(Cl)cc1 | -13.7% (inactive) | 
40 | C/C(=N\NC(=S)NCc1ccccc1)c1ccc(Cl)cc1 |  | 31.6 µM (active)
41 | Cc1ccc(C2C3=C(CC(C)(C)CC3=O)Nc3nc(SCCC(C)C)[nH]c(=O)c32)s1 (stereo unspecified) | 30.9% (inactive) | 
42 | CC(C)(C)c1ccc(/C=N/NC(=O)c2ccccc2)cc1 | 27.4% (inactive) | 
43 | N#Cc1cccnc1-c1cccc(C(=O)O)c1 |  | 56.2 µM (active)
44 | CNc1cc(-c2c(C)noc2C)ncn1 | -26.5% (inactive) | 
45 | CC(Sc1ccc(Cl)cc1)C(=O)NCCC(=O)N1CCCC1 (stereo unspecified) | -3.96% (inactive) | 
46 | N#Cc1c(-c2ccc(F)cc2)cc(C2CC2)nc1SCC(=O)c1cccs1 | -10.2% (inactive) | 
47 | COc1ccc(CNC(=O)C(C)[C@@H]2CCc3c(C)cc(OCCN4CCOCC4)c(C)c3C2)cc1 (stereo partly specified) | 9.71% (inactive) | 
48 | Cc1cccc(-n2c(C)cc(/C=N/NC(N)=S)c2C)c1 |  | 44.7 µM (active)
49 | Cc1cc(C)c(/C=N/NC(=O)c2ccccc2)c(C)c1 | -20.9% (inactive) | 
50 | O=C(NCC1CCCO1)c1cc(Cl)c2c(c1)OCCO2 (stereo unspecified) | 9.31% (inactive) | 
51 | O=C(O)COc1ccc(-c2nccc3c2C(=O)N(Cc2c[nH]c4ccccc24)CC(COc2ccc(F)c(F)c2)O3)cc1 (stereo unspecified) | 6.07% (inactive) | 
52 | CCC(C(=O)Nc1c(C)cccc1C)n1c(-c2cc(C)cs2)nc2ccccc21 (stereo unspecified) | -4.84% (inactive) | 

Row | Compound | activity change, negative = inhibition | Potency
53 | Cc1ccc(S(=O)(=O)C(C#N)c2nc3ccccc3nc2N2CCCC2)cc1C (stereo unspecified) | 0.581% (inactive) | 
54 | CN(CC(=O)NC(C)(C)C)Cc1cccc2cccnc12 | 20.8% (inactive) | 
55 | CSc1cccc(NC(=O)N[C@H]2CCN3C(=O)[C@H](Cc4ccc(F)cc4)NC(=O)[C@@H]3C2)c1 | -21% (inactive) | 
56 | CCCc1c(C)nc(Nc2nc(C)c3ccc(C)cc3n2)[nH]c1=O | -5% (inactive) | 
57 | C(=NCc1ccccc1)c1cn(-c2ccccc2)nc1-c1cccs1 |  | 50.1 µM (active)
58 | COc1ccc(OCCSC(C)C(N)=O)cc1 (stereo unspecified) | 0.76% (inactive) | 
59 | Cc1ccc(/C=N/Nc2ccccc2C(F)(F)F)cc1 | 37.1% (inactive) | 
60 | COc1cccc(CNC(=O)Cn2c(=O)oc3cc(S(=O)(=O)N4CCCCC4)ccc32)c1 | -2.03% (inactive) | 
61 | Cc1ccc(C(=O)Nc2cnc3ccccc3c2)cc1[N+](=O)[O-] | 12.7% (inactive) | 
62 | CCC(CO)Oc1cc(NC(=O)c2ccc(Cl)cc2)c2ncn(C(C)C)c2c1 (stereo unspecified) |  | 3.16 µM (active)
63 | COCCNC(=O)COc1ccc2c(C)c(Cc3ccccc3)c(=O)oc2c1C | -38.9% (inactive) | 
64 | N#C/C(=C/c1ccco1)c1nc2ccccc2[nH]1 |  | 39.8 µM (active)
65 | Cc1cccc(-c2cc(C(=O)NCC3CCCO3)c3ccccc3n2)c1 (stereo unspecified) | -41.8% (inactive) | 
66 | c1ccc(-c2noc(-c3ccco3)n2)cc1 | 1.51% (inactive) | 
67 | O=C(CCC1CCCCC1)NC(N1CCCCC1)(C(F)(F)F)C(F)(F)F | 0% (inactive) | 
68 | CCCCCCCC[n+]1cccc(C(=O)N2c3c(nc(N)[nH]c3=O)NC(C)C2C)c1 (stereo unspecified) |  | 44.7 µM (active)
69 | Cc1cccc(NC(=O)N2CCCCCC2)c1C | 7.92% (inactive) | 
70 | CC(=O)C(=Cc1ccc(-c2cccc([N+](=O)[O-])c2)o1)C(C)=O |  | 0.631 µM (active)
71 | COc1ccc(CCNc2ncnc3c2nnn3Cc2ccccc2)cc1 | 2.33% (inactive) | 
72 | COC(=O)c1c(CN2CCC(C(N)=O)CC2)nc2ccccc2c1C | -1.28% (inactive) | 
73 | CC(C)c1ccc(NC(=O)c2ccc3c(Cl)c4c(nc3c2)CCCC4)cc1 | -5.67% (inactive) | 
74 | Cc1cnc(CNc2nc(-c3cccnc3)nc3ccccc23)cn1 | -15.3% (inactive) | 
75 | COC(=O)C1=C(O)/C(=C/c2ccc(OCC(=O)Nc3ccccc3)cc2)N=C1C |  | 17.8 µM (active)
76 | Cc1[nH]n(C)c(=O)c1C(=O)c1c(-c2c(Cl)cccc2Cl)noc1C | -37.5% (inactive) | 
77 | O=C1CC(c2ccc(C(F)(F)F)cc2)c2sc(C(=O)O)c(-c3ccccc3)c2N1 (stereo unspecified) |  | inactive
78 | CN(C)c1ccc(NC(=O)Cn2cnc3c2c(=O)n(C)c(=O)n3C)cc1 | -22.3% (inactive) | 

Row | Compound | activity change, negative = inhibition | Potency
79 | CC(C)(C)NC(=O)C(CCc1ccccc1)n1c(=O)c(-c2ccccc2)nc2ccccc21 (stereo unspecified) | -1.34% (inactive) | 
80 | O=C(NCC1CCCCO1)C1(Oc2ccc(Cl)cc2)CCNCC1 (stereo unspecified) | 33.9% (inactive) | 
81 | CCN1C(=O)N/C(=C/c2cn(CC(=O)Nc3ccc(F)cc3)c3ccccc23)C1=O | -78.9% (inactive) | 
82 | O=C1NS(=O)(=O)c2ccccc21 |  | 12.6 µM (active)
83 | COc1ccc(-c2noc(C(=O)O)c2[C@@H](C)NS(=O)(=O)c2ccccc2)cc1 | 24.3% [at 176 µM] (inactive) | 
84 | CS(=O)(=O)Nc1ccc([C@H]2OCC(=O)N(C3CCOCC3)[C@@H]2CO)cc1 | 10.1% [at 176 µM] (inactive) | 
85 | Cc1ccc(OCCC(=O)Nc2cc3c(cc2Cl)OCCO3)c(C)c1 | 7.57% (inactive) | 
86 | CC1(C)CC(=O)C(CCS(=O)(=O)OCC(F)(F)C(F)F)(CCS(=O)(=O)OCC(F)(F)C(F)F)C(=O)C1 | 2.97% (inactive) | 
87 | CCOc1ccc(-n2c(N)c(C(=O)NCC3CCCO3)sc2=S)cc1 (stereo unspecified) | -25.8% (inactive) | 
88 | N#CC1(c2ccc(N)cc2)CCCC1 | 13.6% (inactive) | 
89 | COc1cc(=O)n(-c2ccc(C)cc2)nc1C(=O)Nc1cccc(Cl)c1C | 4.75% (inactive) | 
90 | CSc1nc(-c2cccs2)cc(C(F)(F)F)n1 | -24.3% (inactive) | 
91 | CCCn1nc(C(=O)NC2CCN(C(C)C)CC2)c2ccccc2c1=O | 3.11% (inactive) | 
92 | CC(=O)CCC1=C(C)CCCC1(C)C | 65.1% [at 176 µM] (inactive) | 
93 | COC(=O)c1nc(-c2ccc(F)cc2)no1 | -31.2% (inactive) | 
94 | Cc1ccc(N2NC(=O)/C(=C/C=C/c3ccco3)C2=O)cc1C |  | 39.8 µM (active)
95 | COc1ccccc1N1CCN(C(=O)CSc2nccn3nc(-c4ccccc4)cc23)CC1 | 9.23% (inactive) | 
96 | COCCCNC(=O)CN(C)C(=O)c1cccc(C(F)(F)F)c1 | 5.64% (inactive) | 
97 | Cc1ccc(S(=O)(=O)/N=C(/NC(=S)Nc2c(C)n(C)n(-c3ccccc3)c2=O)c2ccccc2)cc1 |  | 28.2 µM (active)
98 | CC(C)(C)OC(=O)C(C#N)c1cnccn1 (stereo unspecified) | 0.566% (inactive) | 
99 | CC(=O)c1c(C)[nH]c(C(=O)c2oc3ccc(Cl)cc3c2C)c1C | -13.1% (inactive) | 
100 | Cc1cccc(CN2CCC3(Cc4ccccc4CNC3=O)C2)c1 (stereo unspecified) | 3.12% [at 6.33 µM] (inactive) | 
101 | Cc1cccc(NC2=NC(c3cccnc3)n3c(nc(C)cc3=O)N2)c1 (stereo unspecified) | 39.2% (inactive) | 

From PubChem BioAssay AID1671190 (National Center for Advancing Translational Sciences (NCATS), 2021)
